# TDP1 cell CPT: DT40-hTDP1 cell growth loss with CPT; chicken DT40 Tdp1-/-;hTDP1 cells + 20 nM CPT, ATP luminescence, 48 h; Potency, µM (titrated, usually from 46.2 µM), for the others: at the highest dose activity change, negative = growth inhibition, hits mostly inhibitors; 420,000 tested, 12% active; AID 686979; also: potency is read from the fitted curve at half-maximal effect; % is scaled to controls: 0 for no effect and ±100 for the full control effect; nearly all actives have a fitted effect of over 55% in size
#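 Chicken DT40 Tdp1-/- cells complemented with human TDP1, 400 cells/well, exposed to compounds plus 20 nM camptothecin for at least 48 h at 37 C; viability read as ATP content by CellTiter-Glo luminescence.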
# TGFb SMAD3 inh: TGF-b pathway inhibition. HepG2 CAGA-GFP TGF-b/SMAD3 reporter, GFP fluorescence, 18 h; TGF-beta stimulated, 500 pg/mL final. Potency, µM (series often up to 46.1 µM), without a hit: at the top dose activity, negative = inhibition, hits mostly inhibitors. 410,000 tested, 1.2% active; also: potency is read from the fitted curve at half-maximal effect; % is scaled to controls: 0 for no effect and ±100 for the full control effect; nearly all actives have a fitted effect of over 65% in size
#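 Inhibition of TGF-beta-driven CAGA-GFP reporter expression in HEPG2 cells is measured by cellular GFP fluorescence after 18 h stimulation with 500 pg/mL recombinant TGF-beta in 1% FBS medium at 37 degrees C.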
# TDP1 inh: blocks human tyrosyl-DNA phosphodiesterase 1; recombinant TDP1, AlphaScreen DNA substrate cleavage; AID 485290; Potency, µM (top dose mostly 130 µM), inactives show top-dose activity change, negative = inhibition, most hits filed as inhibitors; 350,000 tested, 0.28% active; also: potency is read from the fitted curve at half-maximal effect; % is scaled to controls: 0 for no effect and ±100 for the full control effect; nearly all actives have a fitted effect of over 40% in size
# Target sequence (Q9NUW8 whole entry, looked up): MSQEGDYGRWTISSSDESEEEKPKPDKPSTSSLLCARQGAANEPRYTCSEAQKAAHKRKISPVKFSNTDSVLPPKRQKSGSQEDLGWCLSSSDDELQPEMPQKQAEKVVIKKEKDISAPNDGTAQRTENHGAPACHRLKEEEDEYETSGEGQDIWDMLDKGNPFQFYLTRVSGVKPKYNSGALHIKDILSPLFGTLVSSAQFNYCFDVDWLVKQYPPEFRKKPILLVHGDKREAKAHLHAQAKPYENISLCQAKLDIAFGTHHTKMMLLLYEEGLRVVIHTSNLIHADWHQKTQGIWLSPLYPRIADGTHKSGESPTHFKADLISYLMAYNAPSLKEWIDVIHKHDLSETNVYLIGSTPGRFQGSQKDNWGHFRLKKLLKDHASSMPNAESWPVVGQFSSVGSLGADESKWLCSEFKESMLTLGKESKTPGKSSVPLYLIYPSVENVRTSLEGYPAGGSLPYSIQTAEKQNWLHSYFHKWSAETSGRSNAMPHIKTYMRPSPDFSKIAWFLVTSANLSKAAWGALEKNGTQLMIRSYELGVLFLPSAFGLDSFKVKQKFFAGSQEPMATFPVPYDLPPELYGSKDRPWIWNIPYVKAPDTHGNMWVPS
#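 Compounds were preincubated with Tdp1 (1 nM final) for 15 min at room temperature before substrate (15 nM final) started a 5 min reaction; beads (10 ug/ml final) were then added for 10 min before AlphaScreen detection.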
# DT40 TDP1 no CPT: qHTS for Inhibitors of human tyrosyl-DNA phosphodiesterase 1 (TDP1): qHTS in cells in absence of CPT; DT40 Tdp1-/- hTDP1 cells, no CPT, ATP luminescence, 48 h; Potency, µM (top dose mostly 46.2 µM), for inactives: at the top dose activity change, negative = growth inhibition, most hits filed as inhibitors; 420,000 tested, 15% active; also: potency is read from the fitted curve at half-maximal effect; % is scaled to controls: 0 for no effect and ±100 for the full control effect; nearly all actives have a fitted effect of over 55% in size
#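 Compound effects on proliferation are scored in DT40 Tdp1-/-;hTDP1 cells in the absence of CPT. ATP levels (CellTiter-Glo luminescence) are recorded after a ≥48 hr, 37 °C incubation.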
# IL-1B inflam inh: inhibitors of inflammasome signaling (IL-1 beta secretion) | activity change, % at 57.5 µM | AID 743279 | 360,000 tested, 4.7% active | THP-1 LPS/ATP IL-1B secretion, AlphaLISA, 16 h; stronger effect = lower value; in the data active = activity change below about -50%; inconclusive = mostly about -30% to -49%; also: % is scaled to controls: 0 for no effect and ±100 for the full control effect
#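 Secreted IL-1B measured by AlphaLISA bead assay after 16 h compound exposure of THP-1 cells; compounds (final up to 57.5 uM) added 1 h before LPS (250 ng/mL) and ATP (1.25 mM) stimulation; lower signal means less secretion.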
# HepG2 viability: kills HepG2 cells in TGF-b inhibitor counter-screen; HepG2 CAGA-GFP viability, ATP luminescence, 18 h; Potency, µM (top dose mostly 46.1 µM), for the others: at the highest dose activity change, negative = cytotoxicity, hits mostly cytotoxic; 410,000 tested, 0.76% active; AID 588856; also: potency is read from the fitted curve at half-maximal effect
#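 HepG2 CAGA-GFP cells (1000/well, DMEM with 1% FBS) received compound, then TGF-beta at 500 pg/mL final, and were incubated 18 hours at 37 degrees C. Viability was read by CellTiter-Glo luminescence. Media-only wells were set as complete cell-killing and DMSO as no toxicity.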
# * marks the source's active call; other numbers are inactive results; ? = inconclusive; / = no result given; [ ] = remark or other dose. The list is not random: actives were taken first. Their share in the collection is about 18%. Unless noted, calls follow the shape of the dose curve; as a rule, active = well fitted curve in the direction sought with a large enough effect; inconclusive = small, poorly fitted or top-dose-only effect, or another doubt; inactive = no such curve, though single readings can be large; an effect the other way counts as inactive or inconclusive.
SMILES,TDP1 cell CPT,TGFb SMAD3 inh,TDP1 inh,DT40 TDP1 no CPT,IL-1B inflam inh,HepG2 viability
O=C(CN1C(=O)NC2(CCCCC2)C1=O)N1CCN(S(=O)(=O)c2ccc(F)c(F)c2F)CC1,?,-7.1%,10.3%,?,2.3,-39.6%
Cc1cc(C)nc(/N=C(\N)Nc2cccc(OCc3ccccc3)c2)n1,16.4µM*,?,/,11.6µM*,-68.4*,-19.6%
O=C(Nc1ccc(N2CCN(C(=O)c3cccs3)CC2)cc1)c1ccc([N+](=O)[O-])o1,/,/,9.0%,/,/,/
C=CCC(C)(O)CCc1ccccc1 (centres undefined),/,/,8.1%,/,/,/
Cc1ccc(C)c(NC(=O)CSc2nncn2C)c1,-2.1%,-9.6%,/,-5.1%,36.6,-16.7%
CCn1cc(C(=O)Nc2ncccc2O)c(=O)c2cc(F)c(N3CCN(C(=O)c4ccco4)CC3)cc21,13µM*,-5.0%,-7.2%,8.2µM*,-1.3,-1.6%
COc1ccccc1C1c2[nH]c3ccccc3c2CCN1Cc1cnc(C)s1 (centres undefined),?,-1.0%,0.0%,18.4µM*,5.7,-5.4%
Cn1c2ccccc2c2cc(/C=N/NC(=O)c3ccc(O)cc3O)ccc21,?,-1.0%,2.1%,?,0.0,0.5%
Cc1nnc(SCc2cc(=O)[nH]c(/N=C(\N)Nc3ccccc3Sc3ccccc3)n2)s1,-4.8%,-1.2%,5.4%,-3.4%,24.9,-10.5%
Cc1cc(NC(=O)C2CCN(S(=O)(=O)c3cnc[nH]3)CC2)ccc1Br,-12.6%,-9.3%,5.4%,?,-56.7*,-6.0%
O=C(O)c1ccccc1C(=O)c1ccc2c(c1)N(Cc1ccc(Cl)c(Cl)c1)C(=O)CO2,-23.9%,-4.6%,3.1%,?,-52.9*,-10.2%
CCc1ccc(C=C2SC(=S)N(CCCC(=O)Nc3ccc(C(=O)O)cc3)C2=O)cc1,?,-0.2%,/,18.4µM*,-6.1,-10.1%
COc1cc(/C=C(/C#N)c2nc3ccccc3[nH]2)ccc1OCc1ccc(C(=O)O)o1,-3.0%,9.2%,-3.8%,-10.1%,15.5,4.1%
NC(=O)c1sc2nc(-c3ccccc3)c3c(c2c1N)CCCC3,?,-27.2%,3.7%,16.4µM*,8.5,-3.5%
CCn1cc(CNC(=S)Nc2cccc(Cl)c2C)cn1,-1.1%,0.0%,5.1%,-1.1%,31.3,0.0%
COc1ccc([C@@H]2[C@@H]3C(=O)N(C(C)(C)C)C(=O)[C@@H]3[C@]3(CC(C)C)C(=O)N(c4cccc(Br)c4)C(=O)N23)cc1,?,0.8%,/,-29.1%,-11.4,-16.9%
COc1ccc(C(=O)N(C)C2CCCc3ccccc32)cc1OC1CCN(C(C)C)CC1 (centres undefined),20.6µM*,-2.6%,2.3%,?,-0.7,2.8%
Cc1ccc(C2Nc3ccccc3-n3c(-c4ccccc4)c4c(=O)n(C)c(=O)n(C)c4c32)cc1 (centres undefined),?,2.2%,14.3%,?,/,-13.2%
O=C(c1ccc(S(=O)(=O)Cc2ccccc2Cl)c([N+](=O)[O-])c1)N1CCOCC1,20.6µM*,?,7.0%,20.6µM*,-99.8*,-35.7%
CC(C)(C)n1ncc2c(=O)n(Cc3ccc(Cl)cc3Cl)cnc21,16.4µM*,26.3%,-2.5%,14.6µM*,?,2.4%
CCc1nc2c(OCc3ccc(F)cc3)cccn2c1N(C)C(=O)c1ccncc1,-13.1%,35.5%,/,-28.6%,13.0,7.6%
CC(=O)Nc1ccc(/C(C)=N/Nc2nc(Nc3ccccc3)nc(N3CCOCC3)n2)cc1,5.17µM*,1.4%,-1.2%,7.31µM*,-25.1,-15.3%
COc1ccc(NC(=O)c2c(NC(=O)COc3ccc(Cl)cc3)sc3c2CCCCC3)cc1,?,9.7%,-0.4%[12.3 µM],-43.4%,/,-0.5%

# High-throughput results (PubChem BioAssay)
